{
  "source": "PubChem BioAssay AID2284148",
  "about": "(EPA ToxCast)",
  "note": "The source made the active and inactive calls. Rule for the calls: active = hit-call score of the fitted dose curve at least 0.9, where 1 is the maximum; inactive = score below 0.9.",
  "data": [
    {"biological_target": "human Cholecystokinin Receptor CCK1 (CCKA) Agonism, CCKAR (gene 886) (UniProt P32238)", "sequence (P32238 whole entry, looked up)": "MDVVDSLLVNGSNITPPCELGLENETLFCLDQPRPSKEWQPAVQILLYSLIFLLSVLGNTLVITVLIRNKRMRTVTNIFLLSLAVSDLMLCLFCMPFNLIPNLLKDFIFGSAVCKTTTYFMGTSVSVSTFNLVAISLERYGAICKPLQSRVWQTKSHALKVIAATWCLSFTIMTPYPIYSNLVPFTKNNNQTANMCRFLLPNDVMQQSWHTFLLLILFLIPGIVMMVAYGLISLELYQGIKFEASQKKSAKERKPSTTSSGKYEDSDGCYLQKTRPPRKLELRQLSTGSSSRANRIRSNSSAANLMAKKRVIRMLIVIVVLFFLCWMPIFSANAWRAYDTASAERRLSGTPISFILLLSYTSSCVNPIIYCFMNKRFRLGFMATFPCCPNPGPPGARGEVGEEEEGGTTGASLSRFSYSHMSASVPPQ", "test": "ERF_TW_GPCR_hCCKAR: Eurofins (ERF) G Protein-Coupled Receptor (GPCR) Radioligand Binding LeadHunter Assay for human Cholecystokinin Receptor CCK1 (CCKA) Agonism", "description": "ERF_TW_GPCR_hCCKAR is a biochemical, single-readout assay that uses extracted gene-proteins in a cell-free assay. Measurements were taken 1 hour after chemical dosing in a 96-well plate. See CCK1 (CCKA) Human Cholecystokinin GPCR Binding (Antagonist Radioligand) Assay, Panlabs.ERF_TW_GPCR_hCCKAR is an assay component calculated from the ERF_TW_GPCR_hCCKAR assay. It is designed to measure radioligand binding using a type of binding reporter as detected by scintillation counting with radiometry technology.Data from the assay component ERF_TW_GPCR_hCCKAR was analyzed at the assay endpoint, ERF_TW_GPCR_hCCKAR, in the positive analysis fitting direction relative to DMSO as the negative control and baseline of activity. Using a type of binding reporter, loss-of-signal activity can be used to understand changes in binding as they relate to gene CCKAR. To generalize the intended target to other relatable targets, this assay endpoint is annotated to the gpcr intended target family, where the subfamily is cholecystokinin.\n1321-N1 (human astrocytoma) stably transfected with a plasmid encoding the human recombinant CCK1 receptor are used to prepare membranes in modified HEPES buffer pH 7.4. A 5 ug aliquot of membrane is incubated with 0.11 nM [125I]CCK-8 for […] at 25C. […] Membranes are filtered and washed, the filters are then counted to determine [125I]CCK-8 specifically bound. […]", "values": [
      {"smiles": "CCCCC[C@H](O)CC(=O)CCc1ccc(O)c(OC)c1", "outcome": "inactive"},
      {"smiles": "O=C(/C=C/c1ccc(O)cc1)CC(=O)/C=C/c1ccc(O)cc1", "AC50": "1990 nM (active)"}
    ]}
  ]
}
